# Compound activity from PubChem.
# The full list was thinned out, with hits kept by preference.
# HT1080NT lethal = kills 2HG-producing HT-1080-NT fibrosarcoma cells; HT-1080-NT fibrosarcoma viability, CellTiter-Glo ATP luminescence, 48 h; Potency, µM (series often up to 46.1 µM), without a hit: at the highest dose activity, negative = less viability, most hits filed as cytotoxic; 360,000 compounds, 1.6% hits; AID 686970;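 further: NT is the 2HG producing partner of a matched IDH1 knockdown line; potency means the concentration at half of the fitted maximal effect; 0% = DMSO-treated cells and -100% = media-only wells without cells; nearly all actives have a fitted effect of over 55% in size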
#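 Toxicity toward the 2HG-producing NT line was scored as %Activity, normalised to DMSO and no-cell wells, from CellTiter-Glo luminescence after 48 hours' treatment.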
# DT40 TDP1 CPT = DT40-hTDP1 cell growth loss with CPT; chicken DT40 Tdp1-/-;hTDP1 cells + 20 nM CPT, ATP luminescence, 48 h; Potency, µM (highest dose often 46.2 µM), for the others: at the top dose activity change, negative = growth inhibition, hits mostly inhibitors; 420,000 compounds, 12% hits; AID 686979; further: potency means the concentration at half of the fitted maximal effect; nearly all actives have a fitted effect of over 55% in size
#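 Chicken DT40 Tdp1-/- cells complemented with human TDP1, 400 cells/well, exposed to compounds plus 20 nM camptothecin for at least 48 h at 37 C; viability read as ATP content by CellTiter-Glo luminescence.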
# IL-1B inflam inh = inhibitors of inflammasome signaling (IL-1 beta secretion); THP-1 LPS/ATP IL-1B secretion, AlphaLISA, 16 h; active compounds read low; activity change, % at 57.5 µM; 360,000 compounds, 4.7% hits; AID 743279; in the data active means activity change below about -50%; inconclusive means mostly about -30% to -49%
#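 Secreted IL-1B measured by AlphaLISA bead assay after 16 h compound exposure of THP-1 cells; compounds (final up to 57.5 uM) added 1 h before LPS (250 ng/mL) and ATP (1.25 mM) stimulation; lower signal means less secretion.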
# TDP1 cell noCPT = qHTS for Inhibitors of human tyrosyl-DNA phosphodiesterase 1 (TDP1): qHTS in cells in absence of CPT | DT40 Tdp1-/- hTDP1 cells, no CPT, ATP luminescence, 48 h | Potency, µM (doses to about 46.2 µM), for the others: at the top dose activity change, negative = growth inhibition, actives largely listed as inhibitors | 420,000 compounds, 15% hits | AID 686978, 2013; further: potency means the concentration at half of the fitted maximal effect; nearly all actives have a fitted effect of over 55% in size
#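 Luminescent ATP content (CellTiter-Glo) served as the growth readout. Knockout chicken DT40 cells expressing human TDP1 were exposed to compounds without camptothecin for a minimum 48 hr at 37 °C.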
# ALOX12 inh = blocks human arachidonate 12S-lipoxygenase | 580,000 compounds, 1.1% hits | Potency, µM (titrated, usually from 108 µM), for inactives: at the highest dose activity change, negative = inhibition, most hits filed as inhibitors | purified 12hLO, xylenol orange hydroperoxide absorbance | P18054 | AID 1671190; further: potency means the concentration at half of the fitted maximal effect
# Target sequence (P18054 whole entry, looked up): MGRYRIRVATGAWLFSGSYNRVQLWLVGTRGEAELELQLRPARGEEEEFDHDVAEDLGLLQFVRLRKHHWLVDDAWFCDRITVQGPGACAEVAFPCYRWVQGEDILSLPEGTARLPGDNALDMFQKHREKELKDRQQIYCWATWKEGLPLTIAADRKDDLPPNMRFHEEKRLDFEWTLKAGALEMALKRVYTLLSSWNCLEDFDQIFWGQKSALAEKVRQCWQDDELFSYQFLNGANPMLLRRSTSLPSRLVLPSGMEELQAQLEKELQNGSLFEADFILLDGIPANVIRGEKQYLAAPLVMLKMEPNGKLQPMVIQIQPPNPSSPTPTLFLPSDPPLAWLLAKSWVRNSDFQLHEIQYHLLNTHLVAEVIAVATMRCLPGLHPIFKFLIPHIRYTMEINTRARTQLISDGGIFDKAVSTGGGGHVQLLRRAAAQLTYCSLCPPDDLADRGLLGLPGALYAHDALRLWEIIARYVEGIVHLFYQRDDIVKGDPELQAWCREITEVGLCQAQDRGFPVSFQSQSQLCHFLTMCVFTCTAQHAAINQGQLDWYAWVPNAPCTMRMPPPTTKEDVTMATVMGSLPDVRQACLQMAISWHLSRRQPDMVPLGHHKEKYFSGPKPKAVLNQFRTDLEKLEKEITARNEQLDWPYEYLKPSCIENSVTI
#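 Hydroperoxide product was detected by ferrous iron/xylenol orange as the 573 to 405 nm absorbance ratio. Arachidonic acid at 40 uM (final) was turned over for 30 min at room temperature by 150 nM human 12hLO, pH 7.0 Hepes buffer, after 15 min compound preincubation.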
# HT1080 IDH1KD tx = HT-1080 IDH1 knockdown cell toxicity (counter line) | HT-1080 IDH1 knockdown viability, ATP luminescence, 48 h | Potency, µM (titrated, usually from 46.1 µM), without a hit: at the highest dose activity, negative = toxicity, hits mostly cytotoxic | 360,000 compounds, 2% hits | AID 686971;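 further: potency means the concentration at half of the fitted maximal effect; 0% = DMSO wells and -100% = cell-free medium wells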
#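 Viability of IDH1-knockdown HT-1080 fibrosarcoma cells was assessed by CellTiter-Glo after 48 h at 37 °C with titrated compound; concentration-effect curves were classified by fit quality and response size.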
# * hit, by the source's call; ? = inconclusive; nt = no result given; [ ] = another dose, or the depositor's remark. Unless noted, the call rests on the fitted dose curve; in most records, active means well fitted curve in the direction sought with a large enough effect; inconclusive means small, poorly fitted or top-dose-only effect, or another doubt; inactive means no such curve, though single readings can be large; an effect the other way counts as inactive or inconclusive. Unless noted, on the % scale 0 is the no-effect control and ±100 the full control effect.
SMILES,HT1080NT lethal,DT40 TDP1 CPT,IL-1B inflam inh,TDP1 cell noCPT,ALOX12 inh,HT1080 IDH1KD tx
O=C(c1ccccc1F)N1CCN=C1SCc1cccnc1,6%,-2%,-14,-8%,3%,12%
COc1ccc(OC)c(-c2nnc3n2N=C(c2ccc(OC)c(OC4CCOC4)c2)CS3)c1 (configuration not stated),nt,nt,nt,nt,-15%,nt
O=C(NCCN1CCOCC1)NC1(C(F)(F)F)Oc2ccc(Cl)cc2O1 (configuration not stated),-21%,?,31,13µM*,?,-33%
Cc1c(Cl)cccc1NC(=S)C(=C([O-])c1ccc(Cl)s1)[n+]1ccccc1,-9%,-26%,-16,?,?,-14%
C[C@@H]1CN([C@@H](C)CO)S(=O)(=O)c2ccc(Br)cc2O[C@@H]1CN(C)S(=O)(=O)c1ccc(F)cc1,nt,nt,nt,nt,-25%,nt
CC(C#N)N1CCN(S(=O)(=O)c2ccc3c(c2)CCC3)CC1 (configuration not stated),-1%,-4%,-6,-3%,-3%,0%
OCCNc1c2ccccc2nc2ccccc12,23µM*,13µM*,-8,10µM*,-13%,23µM*
Cc1ccc(S(=O)(=O)/N=C2\C(=O)c3ccccc3C([O-])=C2n2cc[n+](CCC(C)C)c2)cc1,?,16µM*,44,16µM*,nt,10µM*
COc1ccc(Cc2nc3ccc(C(=O)N4CCN(C)C(C)C4)cc3o2)cc1OC (configuration not stated),-18%,?,-1,18µM*,3%,-17%
Cn1c(N)c(C(=O)CSc2nn(-c3ccccc3)c(=S)s2)c(=O)n(C)c1=O,-17%,?,70,16µM*,8%,-10%
O=C(c1ccc(CNS(=O)(=O)c2cccc(Cl)c2)cc1)N1CCCCC1,6%,16µM*,-16,15µM*,0%,2%
COc1ccc(-c2noc(CCCC(=O)N3CCN(c4cc(C)ccc4C)CC3)n2)cc1,-5%,?,-2,?,?,-1%
Cc1ccc(-c2nnc3n2N=C(c2ccccc2)CS3)cc1,5%,-20%,40,-15%,310%,12%
O=C(CSc1nc(=O)n(CCN2CCOCC2)c2c1CCC2)Nc1ccc(Cl)c(Cl)c1,nt,-25%,nt,?,-14%,nt
CCN(CC)C(=O)COc1ccc(/C=N/NC(=O)c2cc(-c3ccccc3OC)nc3ccccc23)cc1OC,1%,?,nt,?,-28%,-4%
O=C(CN1CCN(S(=O)(=O)c2ccc(Cl)cc2)CC1)c1ccc(O)c(O)c1,-7%,12µM*,45,8.2µM*,nt,0%
COc1ccc(OC)c(NC(=O)c2cccc(N3C(=O)C4C5CCC(C5)C4C3=O)c2)c1 (configuration not stated),-18%,23µM*,0,16µM*,-3%,-10%
Cc1occc1C(=O)N/N=C/C=C\c1ccccc1[N+](=O)[O-],29%,?,-15,-28%,0%,19%
CCCCn1nnnc1C(c1cc2ccccc2o1)N(CCC#N)Cc1ccccc1 (configuration not stated),-24%,16µM*,-17,?,1%,-11%
O=C(NC1CCCC1)c1ccc2c(c1)N(Cc1ccccc1)CCS2,-6%,?,-5,18µM*,3%,-6%
CC(C)(C)NC(=O)c1ccc(NC(=O)c2ccc(Cl)cc2Cl)cc1,nt,nt,nt,nt,15%,nt
CCOc1ccc(CCNC(=O)CS(=O)(=O)Cc2nc(-c3ccc(C)cc3)oc2C)cc1,nt,nt,nt,nt,-4%,nt
COc1cccc(CC(=O)NCCc2ncc(C)n2CC2CC2)c1,nt,nt,nt,nt,66%,nt
Cc1c(Cl)cccc1NC(=O)C(=O)NCC(c1cccnc1)N1CCN(c2ccccc2)CC1 (configuration not stated),nt,16µM*,nt,21µM*,-6%,nt
CCCCCCCCCCCCCC[N+](C)(C)C,nt,0.94µM*,nt,0.6µM*,2%[22.9 µM],nt
SMILES,HT1080NT lethal,DT40 TDP1 CPT,IL-1B inflam inh,TDP1 cell noCPT,ALOX12 inh,HT1080 IDH1KD tx
CC(=O)Nc1ccc(N2CCCC(C)C2)c([N+](=O)[O-])c1 (configuration not stated),?,-10%,-19,23µM*,-20%,2%
CC(C)N1C[C@H](C(=O)NCCC2=CCCCC2)[C@H](C(=O)O)C1,nt,nt,nt,nt,3%,nt
COc1ccc(C(CNC(=O)Cc2ccccc2Cl)N2CCCCC2)cc1 (configuration not stated),-5%,-16%,-52*,-4%,-16%,-15%
O=C(c1ccc(-n2ccnc2)cc1)N1CCN(c2cccc(Cl)c2)C(=O)C1,nt,nt,nt,nt,2%,nt
NC(=NC(=O)c1ccccc1)N1CCN(C(c2ccccc2)c2ccccc2)CC1,21%,21µM*,-26,?,0%,13%
Cc1ccc2nc(C)c3c(c2c1)N(c1ccc(F)cc1)CC3,21µM*,10µM*,nt,?,?,15µM*
C[C@@H](NC(=O)[C@@]1(O)C[C@@H](O)[C@H](O)[C@@H](NC(=O)Nc2ccc(OC(F)(F)F)cc2)C1)C(N)=O,nt,nt,nt,nt,21%,nt
CN(Cc1cccnc1)C(=O)CCC[C@@H]1[C@H]2CCCN3CCC[C@@H](CN1Cc1cccnc1)[C@@H]23,nt,nt,nt,nt,45%,nt
Cc1nn(C)c(C(=O)Nc2c(C)nn(C)c2C)c1Br,nt,nt,nt,nt,26%,nt
COc1ccc(/C=C/C(=O)c2ccncc2)c2ccccc12,?,23µM*,-29,16µM*,?,?
Cc1ccc(/C=N/NC(=O)Cc2ccc(Cl)cc2)c(O)c1,?,16µM*,65,21µM*,-2%,18µM*
Cc1ccc(Cl)c(Cn2cnc3c(cnn3C(C)(C)C)c2=O)c1F,nt,nt,nt,nt,-8%,nt
Cc1noc2ncnc(Oc3ccc(C(C)(C)C)cc3)c12,-2%,-9%,20,-7%,-2%,8%
CCOC(=O)C(=CNc1cc(C)ccc1[N+](=O)[O-])C(=O)OCC,22%,?,-13,?,-22%,14%
Fc1ccc(Nc2nc(Oc3ccccc3F)nc(N3CCCC3)n2)cc1,-1%,-28%,-53*,?,-12%,2%
CCN(CC)C(=O)Cn1cc(SCC(=O)Nc2ccc(C)cc2)c2ccccc21,nt,?,nt,26µM*,-25%,nt
CC1(C)CC2CC(C)(CN2C(=O)c2ccccc2)C1 (configuration not stated),2%,16µM*,25,-23%,-6%,1%
